# Laboratory results from PubChem BioAssay (EPA / NIEHS).
# The source made the active and inactive calls. The calls were made as follows: active = hit-call score of the fitted dose curve at least 0.9, where 1 is the maximum; inactive = score below 0.9.
# Legend:
# [1] = target: CCAAT/enhancer-binding protein beta (Homo sapiens) (UniProt P17676); test: ATG_C_EBP_CIS: Attagene CIS-FACTORIAL HepG2 Assay for human CCAAT/Enhancer Binding Protein (C/EBP) beta (AID 2282927); details: HepG2 Attagene cis-factorial transcription factor reporter; actives raise or lower the signal
# How it was run: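 Endogenous transcription factor activity in human liver HepG2 cells is inferred from induction of a CEBPB-linked reporter mRNA. Exposure lasts 24 h; activity is fitted in both directions relative to DMSO.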
# [2] = ATG_CMV_CIS: Attagene CIS-FACTORIAL HepG2 Assay for human CMV (Internal Marker) (AID 2282928); details: HepG2 CMV promoter reporter, transcription factor profiling; actives raise or lower the signal;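 also: endpoint acts as a background internal control marker rather than a target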
# How it was run: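 Reporter transcripts from transfected HepG2 cells are isolated after 24 h of chemical dosing, reverse-transcribed and amplified. Fragments labeled with 6-FAM are cut with HpaI and quantified by capillary electrophoresis; DMSO defines baseline.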
# [3] = ATG_AP_1_CIS: Attagene CIS-FACTORIAL HepG2 Assay for human Activator Protein 1 (AP-1) (AID 2282931); details: HepG2 Attagene cis-factorial AP-1 reporter mRNA; actives raise or lower the signal
# How it was run: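 Readout is reporter transcript level from endogenous transcription factor activity, quantified by RT-PCR with fluorescent primer extension and capillary electrophoresis. Transiently transfected HepG2 cells, 24 h exposure. Curves fitted both directions versus DMSO.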
# [4] = ATG_AP_2_CIS: Attagene CIS-FACTORIAL HepG2 Assay for human Activator Protein 2 (AP-2) (AID 2282932); details: HepG2 AP-2 cis-reporter, Attagene transcription factor profiling; actives raise or lower the signal
# How it was run: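 Transiently transfected HepG2 cells are exposed to chemical for 24 h. Reporter transcripts are then measured as fluorescence following RT-PCR and capillary separation, and gain- or loss-of-signal is fitted relative to DMSO.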
# [5] = ATG_BRE_CIS: Attagene CIS-FACTORIAL HepG2 Assay for human Bone Morphogenetic Protein (BMP) Response Element (BRE) (AID 2282933); details: HepG2 BMP response element reporter, Attagene transcription factor profiling; actives raise or lower the signal
# How it was run: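 Gain- or loss-of-signal was derived by bidirectional fitting against DMSO controls. The signal came from reporter mRNA, measured by RT-PCR and capillary electrophoresis, in HepG2 cells transiently carrying multiple reporter units and dosed for 24 h.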
# [6] = ATG_E_Box_CIS: Attagene CIS-FACTORIAL HepG2 Assay for human Enhancer Box (E-box) (AID 2282936); details: HepG2 E-box cis-reporter transcription, actives raise or lower the signal
# How it was run: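 Fluorescent reporter fragments separated by capillary electrophoresis gave the signal; mRNA came from HepG2 cells transfected with cis-element reporters and treated 24 h. Curves fitted bidirectionally relative to DMSO controls.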
# [7] = ATG_M_61_CIS: Attagene CIS-FACTORIAL HepG2 Assay for M61 Transcription Factor (Internal Marker) (AID 2282937); details: HepG2 Attagene CIS-FACTORIAL M61 internal marker reporter; actives raise or lower the signal
# How it was run: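 Readout is reporter mRNA by RT-PCR, fluorescent primer extension and capillary electrophoresis, with gain or loss fitted relative to DMSO. Transfected HepG2 cells carrying endogenous-TF-driven cis reporters were exposed to chemicals for 24 hours.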
# [8] = ATG_EGR_CIS: Attagene CIS-FACTORIAL HepG2 Assay for human Early Growth Response 1 (EGR1) (AID 2282938); details: HepG2 Attagene CIS-FACTORIAL EGR reporter mRNA; actives raise or lower the signal
# How it was run: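 After 24 h compound exposure, RNA from reporter-transfected HepG2 cells was reverse-transcribed, PCR-amplified, fluorescently labelled and resolved by capillary electrophoresis. EGR1 reporter transcript changes, up or down, were fitted against DMSO, reflecting endogenous transcription-factor activity.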
# [9] = ATG_Ets_CIS: Attagene CIS-FACTORIAL HepG2 Assay for human Erythroblast Transformation Specific (ETS) (AID 2282941); details: HepG2 ETS cis-reporter transcription, actives raise or lower the signal
# How it was run: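 Bidirectional fit versus DMSO of reporter mRNA signal, detected by RT-PCR and capillary electrophoresis in HepG2 cells transiently transfected with cis-element reporters and dosed 24 h.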
# [10] = ATG_FoxO_CIS: Attagene CIS-FACTORIAL HepG2 Assay for human Forkhead box O (FoxO) (AID 2282943); details: HepG2 Attagene cis-reporter, FoxO element, mRNA; actives raise or lower the signal
# How it was run: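 HepG2, transient MRTU transfection (cis element, endogenous TFs). Dose 24 h. TriZol RNA → oligo(dT) RT → PCR → 6-FAM primer extension → HpaI cut → CE. Gain/loss vs DMSO.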
# [11] = ATG_GATA_CIS: Attagene CIS-FACTORIAL HepG2 Assay for human GATA Binding Protein (AID 2282944); details: HepG2 GATA cis-element reporter, Attagene multiplex mRNA; actives raise or lower the signal
# How it was run: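 DMSO serves as negative control and baseline for bidirectional fitting of reporter mRNA changes. HepG2 cells bearing transiently transfected cis-promoter reporters were exposed 24 h; transcripts detected via RT-PCR and capillary electrophoresis.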
# [12] = ATG_ISRE_CIS: Attagene CIS-FACTORIAL HepG2 Assay for human Interferon Regulatory Factor 1 (IRF1) binding to an Interferon-Stimulated Response Element (ISRE) (AID 2282948); details: HepG2 ISRE cis-reporter (Attagene), mRNA transcription readout; actives raise or lower the signal
# How it was run: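 Uses HepG2 liver cells transfected with cis-regulated reporters and measures mRNA 24 h post-dosing through RT-PCR, primer-extension labelling and capillary electrophoresis, with DMSO as negative control.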
# [13] = ATG_M_06_CIS: Attagene CIS-FACTORIAL HepG2 Assay for M06 Transcription Factor (Internal Marker) (AID 2282950); details: HepG2 Attagene CIS-FACTORIAL M06 internal marker reporter; actives raise or lower the signal
# How it was run: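 Fluorescence-labelled RT-PCR products from cis-promoter reporter units, cut with HpaI and resolved by capillary electrophoresis, give the signal. Cells are human HepG2, dosed for 24 h. Serves as background control, fitted relative to DMSO.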
# [14] = ATG_MRE_CIS: Attagene CIS-FACTORIAL HepG2 Assay for human Metal Responsive Element (MRE) (AID 2282954); details: HepG2 MRE cis-reporter transcription, Attagene multiplex; actives raise or lower the signal
# How it was run: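 Multiplexed cis-reporter assay in human HepG2 liver cells, 24 h incubation with test chemical. Reporter transcripts measured by RT-PCR and capillary electrophoresis; values from bidirectional curve fitting versus DMSO.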
# [15] = target: Paired box protein Pax-6 (Homo sapiens) (UniProt P26367); test: ATG_Pax6_CIS: Attagene CIS-FACTORIAL HepG2 Assay for human Paired Box 6 (PAX6) (AID 2282956); details: HepG2 CIS-FACTORIAL PAX6 reporter transcription, RNA readout; actives raise or lower the signal
# How it was run: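 DMSO-referenced bidirectional fits of reporter mRNA fluorescence; HepG2 with transient cis-promoter MRTUs, 24 h post-dose, RT-PCR plus capillary electrophoresis detection.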
# [16] = target: Transcription factor Sp1 (Homo sapiens) (UniProt P08047); test: ATG_Sp1_CIS: Attagene CIS-FACTORIAL HepG2 Assay for human Specificity Protein 1 (Sp1) (AID 2282961); details: HepG2 Sp1 cis-reporter transcription, actives raise or lower the signal
# How it was run: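 Read-out is reporter transcript level, measured by RT-PCR and fluorescent capillary electrophoresis after 24 h chemical treatment. System: transiently transfected HepG2 cells reporting endogenous transcription factor activity; gain or loss fitted against DMSO baseline.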
# [17] = ATG_SREBP_CIS: Attagene CIS-FACTORIAL HepG2 Assay for human Sterol Regulatory Element Binding (SREBP) (AID 2282962); details: HepG2 Attagene cis-factorial SREBP reporter, mRNA; actives raise or lower the signal
# How it was run: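 In this cis-format assay, HepG2 liver cells express reporters controlled by promoter elements responsive to native transcription factors. Exposure lasts 24 h; reporter mRNA fluorescence from capillary electrophoresis gives the signal, fitted bidirectionally against DMSO.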
# [18] = target: Signal transducer and activator of transcription 3 (Homo sapiens) (UniProt P40763); test: ATG_STAT3_CIS: Attagene CIS-FACTORIAL HepG2 Assay for human Signal Transducer and Activator of Transcription 3 (STAT3) (AID 2282963); details: HepG2, Attagene cis-factorial STAT3 reporter transcription; actives raise or lower the signal
# How it was run: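 Cis-factorial format: endogenous transcription factors in HepG2 drive transfected reporter units. After 24 h treatment, reporter RNA was reverse-transcribed, amplified, FAM-labelled and HpaI-digested before CE analysis; activity scored in both directions against DMSO.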
# [19] = ATG_TAL_CIS: Attagene CIS-FACTORIAL HepG2 Assay for human TAL Basal Promoter (AID 2282966); details: HepG2 Attagene cis-factorial TAL promoter reporter; actives raise or lower the signal;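 also: background control endpoint measuring basal TAL promoter reporter mRNA not a specific factor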
# How it was run: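 Transiently transfected HepG2 (cis-regulated reporter units), 24 h treatment, mRNA read by fluorescent CE after RT-PCR; bidirectional fit, DMSO baseline.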
# [20] = target: X-box-binding protein 1 (Homo sapiens) (UniProt P17861); test: ATG_Xbp1_CIS: Attagene CIS-FACTORIAL HepG2 Assay for human X-box Binding Protein 1 (XBP1) (AID 2282972); details: HepG2 XBP1 cis-element reporter, Attagene multiplex; actives raise or lower the signal
# How it was run: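 Changes in reporter transcript abundance, read by RT-PCR and capillary electrophoresis, reflect endogenous transcription factor activity. Transfected HepG2 cells received compound for 24 hours; DMSO defined baseline for bidirectional analysis.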
# Sequence of Signal transducer and activator of transcription 3 (Homo sapiens) (P40763 whole entry, looked up): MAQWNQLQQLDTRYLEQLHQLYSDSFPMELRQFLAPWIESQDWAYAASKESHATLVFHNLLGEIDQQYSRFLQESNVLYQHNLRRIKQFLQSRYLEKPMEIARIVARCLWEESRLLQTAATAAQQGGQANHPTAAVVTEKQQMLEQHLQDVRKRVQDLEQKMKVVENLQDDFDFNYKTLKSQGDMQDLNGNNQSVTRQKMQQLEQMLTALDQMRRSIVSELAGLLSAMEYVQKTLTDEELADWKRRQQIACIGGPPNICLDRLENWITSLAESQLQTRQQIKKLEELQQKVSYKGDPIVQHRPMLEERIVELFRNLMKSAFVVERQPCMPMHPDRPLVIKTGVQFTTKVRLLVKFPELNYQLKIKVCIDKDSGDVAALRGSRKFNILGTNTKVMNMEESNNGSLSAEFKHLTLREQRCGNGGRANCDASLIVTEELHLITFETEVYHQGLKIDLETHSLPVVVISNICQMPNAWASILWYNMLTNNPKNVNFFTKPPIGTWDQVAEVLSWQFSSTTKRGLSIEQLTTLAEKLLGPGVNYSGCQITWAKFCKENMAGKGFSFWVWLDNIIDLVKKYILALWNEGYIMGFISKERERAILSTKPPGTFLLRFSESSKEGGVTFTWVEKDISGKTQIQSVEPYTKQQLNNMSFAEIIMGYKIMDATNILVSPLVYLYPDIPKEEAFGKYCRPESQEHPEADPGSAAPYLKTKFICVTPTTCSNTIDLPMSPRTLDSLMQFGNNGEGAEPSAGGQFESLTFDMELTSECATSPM
# Sequence of CCAAT/enhancer-binding protein beta (Homo sapiens) (P17676 whole entry, looked up): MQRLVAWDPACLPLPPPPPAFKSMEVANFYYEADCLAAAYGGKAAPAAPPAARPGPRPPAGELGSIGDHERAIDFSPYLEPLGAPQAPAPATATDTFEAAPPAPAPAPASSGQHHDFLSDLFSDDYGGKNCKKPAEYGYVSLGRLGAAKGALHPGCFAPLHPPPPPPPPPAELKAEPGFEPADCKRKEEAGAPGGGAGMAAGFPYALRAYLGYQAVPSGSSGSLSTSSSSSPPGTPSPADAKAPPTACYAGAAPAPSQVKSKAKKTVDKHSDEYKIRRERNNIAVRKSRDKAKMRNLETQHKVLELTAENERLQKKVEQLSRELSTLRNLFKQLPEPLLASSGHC
# Sequence of Transcription factor Sp1 (Homo sapiens) (P08047 whole entry, looked up): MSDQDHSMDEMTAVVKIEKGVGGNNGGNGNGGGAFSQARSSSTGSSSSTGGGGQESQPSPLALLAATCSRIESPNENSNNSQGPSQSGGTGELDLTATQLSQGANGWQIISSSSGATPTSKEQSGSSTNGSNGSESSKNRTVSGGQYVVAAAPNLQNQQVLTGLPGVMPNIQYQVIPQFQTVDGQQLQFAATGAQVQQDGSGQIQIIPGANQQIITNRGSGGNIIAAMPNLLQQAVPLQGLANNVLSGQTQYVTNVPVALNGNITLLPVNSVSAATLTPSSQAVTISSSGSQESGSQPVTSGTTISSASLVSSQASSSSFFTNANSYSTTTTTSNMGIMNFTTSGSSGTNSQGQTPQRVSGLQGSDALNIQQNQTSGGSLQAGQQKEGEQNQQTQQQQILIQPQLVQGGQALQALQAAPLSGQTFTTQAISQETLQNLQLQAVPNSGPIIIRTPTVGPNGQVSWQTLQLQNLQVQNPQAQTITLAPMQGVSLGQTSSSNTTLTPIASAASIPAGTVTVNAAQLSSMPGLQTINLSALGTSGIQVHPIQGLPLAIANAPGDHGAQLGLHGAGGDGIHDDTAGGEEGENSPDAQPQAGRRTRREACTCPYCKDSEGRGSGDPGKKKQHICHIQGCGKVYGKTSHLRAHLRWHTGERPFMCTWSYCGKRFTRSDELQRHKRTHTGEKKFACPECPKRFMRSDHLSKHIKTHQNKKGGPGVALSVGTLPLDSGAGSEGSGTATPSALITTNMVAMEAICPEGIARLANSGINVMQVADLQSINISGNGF
# Sequence of X-box-binding protein 1 (Homo sapiens) (P17861 whole entry, looked up): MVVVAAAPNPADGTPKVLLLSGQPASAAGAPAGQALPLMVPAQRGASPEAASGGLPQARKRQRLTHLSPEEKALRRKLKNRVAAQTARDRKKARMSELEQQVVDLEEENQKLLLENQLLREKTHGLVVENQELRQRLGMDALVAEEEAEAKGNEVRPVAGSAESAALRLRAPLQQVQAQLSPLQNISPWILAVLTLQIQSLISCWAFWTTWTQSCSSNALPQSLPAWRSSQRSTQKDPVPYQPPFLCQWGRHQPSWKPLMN
# Sequence of Paired box protein Pax-6 (Homo sapiens) (P26367 whole entry, looked up): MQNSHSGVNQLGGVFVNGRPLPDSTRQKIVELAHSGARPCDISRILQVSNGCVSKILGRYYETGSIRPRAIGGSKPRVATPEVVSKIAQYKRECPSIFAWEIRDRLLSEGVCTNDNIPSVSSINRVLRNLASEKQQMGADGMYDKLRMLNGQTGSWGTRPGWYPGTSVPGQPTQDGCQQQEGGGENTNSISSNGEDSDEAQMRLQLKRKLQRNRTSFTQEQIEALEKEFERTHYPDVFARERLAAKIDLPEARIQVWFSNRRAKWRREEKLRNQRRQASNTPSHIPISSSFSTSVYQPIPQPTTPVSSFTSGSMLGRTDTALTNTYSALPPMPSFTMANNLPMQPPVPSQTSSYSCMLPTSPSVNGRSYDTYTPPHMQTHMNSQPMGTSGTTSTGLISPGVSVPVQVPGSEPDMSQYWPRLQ
compound,measurement,setting,value
C=CCOCC(CC)(CO)COCC=C,outcome,[1],inactive
same,outcome,[2],inactive
same,outcome,[3],inactive
same,outcome,[4],inactive
same,outcome,[5],inactive
same,outcome,[6],inactive
same,outcome,[7],inactive
same,outcome,[8],inactive
same,outcome,[9],inactive
same,outcome,[10],inactive
same,outcome,[11],inactive
same,outcome,[12],inactive
same,outcome,[13],inactive
same,outcome,[14],inactive
same,outcome,[15],inactive
same,outcome,[16],inactive
same,outcome,[17],inactive
same,outcome,[18],inactive
same,outcome,[19],inactive
same,outcome,[20],inactive
O=C(CC(C(=O)OC1CCCCC1)S(=O)(=O)O)OC1CCCCC1 (stereo not given),outcome,[1],inactive
same,outcome,[2],inactive
same,outcome,[3],inactive
same,outcome,[4],inactive
same,outcome,[5],inactive
same,outcome,[6],inactive
same,outcome,[7],inactive
same,outcome,[8],inactive
same,outcome,[9],inactive
same,outcome,[10],inactive
same,outcome,[11],inactive
same,outcome,[12],inactive
same,outcome,[13],inactive
same,outcome,[14],inactive
same,outcome,[15],inactive
same,outcome,[16],inactive
same,outcome,[17],inactive
same,outcome,[18],inactive
same,outcome,[19],inactive
same,outcome,[20],inactive
O=C1NC(=O)C2CC=CCC12 (stereo not given),outcome,[1],inactive
same,outcome,[2],inactive
same,outcome,[3],inactive
same,outcome,[4],inactive
same,outcome,[5],inactive
same,outcome,[6],inactive
same,outcome,[7],inactive
same,outcome,[8],inactive
same,outcome,[9],inactive
same,outcome,[10],inactive
same,outcome,[11],inactive
same,outcome,[12],inactive
same,outcome,[13],inactive
same,outcome,[14],inactive
same,outcome,[15],inactive
same,outcome,[16],inactive
same,outcome,[17],inactive
same,outcome,[18],inactive
same,outcome,[19],inactive
same,outcome,[20],inactive
Cc1cc(O)cc(C)c1Cl,outcome,[1],inactive
same,AC50,[2],37.3 µM (active)
same,outcome,[3],inactive
same,outcome,[4],inactive
same,outcome,[5],inactive
same,outcome,[6],inactive
same,outcome,[7],inactive
same,outcome,[8],inactive
same,outcome,[9],inactive
same,outcome,[10],inactive
same,outcome,[11],inactive
same,outcome,[12],inactive
same,outcome,[13],inactive
same,outcome,[14],inactive
same,outcome,[15],inactive
same,AC50,[16],109 µM (active)
same,outcome,[17],inactive
same,outcome,[18],inactive
same,outcome,[19],inactive
same,outcome,[20],inactive
CC(=O)CCc1ccccc1,outcome,[1],inactive
same,outcome,[2],inactive
same,outcome,[3],inactive
same,outcome,[4],inactive
same,outcome,[5],inactive
same,outcome,[6],inactive
same,outcome,[7],inactive
same,outcome,[8],inactive
same,outcome,[9],inactive
same,outcome,[10],inactive
same,outcome,[11],inactive
same,outcome,[12],inactive
same,outcome,[13],inactive
same,outcome,[14],inactive
same,outcome,[15],inactive
same,outcome,[16],inactive
same,outcome,[17],inactive
same,outcome,[18],inactive
same,outcome,[19],inactive
same,outcome,[20],inactive
Cc1cc(-n2nc3ccc(Cl)cc3n2)c(O)c(C(C)(C)C)c1,outcome,[1],inactive
same,outcome,[2],inactive
same,outcome,[3],inactive
same,outcome,[4],inactive
same,outcome,[5],inactive
same,outcome,[6],inactive
same,outcome,[7],inactive
same,outcome,[8],inactive
same,outcome,[9],inactive
same,outcome,[10],inactive
same,outcome,[11],inactive
same,outcome,[12],inactive
same,outcome,[13],inactive
same,outcome,[14],inactive
same,outcome,[15],inactive
same,outcome,[16],inactive
same,outcome,[17],inactive
same,outcome,[18],inactive
same,outcome,[19],inactive
same,outcome,[20],inactive
CCCCC(CC)COC(=O)CS (stereo not given),outcome,[1],inactive
same,outcome,[2],inactive
same,outcome,[3],inactive
same,outcome,[4],inactive
same,outcome,[5],inactive
same,outcome,[6],inactive
same,outcome,[7],inactive
same,outcome,[8],inactive
same,outcome,[9],inactive
same,outcome,[10],inactive
same,outcome,[11],inactive
same,outcome,[12],inactive
same,outcome,[13],inactive
same,outcome,[14],inactive
same,outcome,[15],inactive
same,outcome,[16],inactive
same,outcome,[17],inactive
same,outcome,[18],inactive
same,outcome,[19],inactive
same,outcome,[20],inactive
